Laboratory results as given in article PMC5700166.
Substitutions are numbered along the chain they refer to.

Assays:
Test in all cases: protein-binding microarray (PBM); PBM: ~300 nM protein, 6 mM HEPES pH 7.8, 80 mM KCl, 0.5 mM EDTA, 0.5 mM EGTA, 6% glycerol, 35 ng/ul poly-dIdC, 1% milk, 1 h, room temperature; Ap Aiptasia and Nv Nematostella (sea anemones) / Co Capsaspora / Aq Amphimedon (sponge) / Dm Drosophila / Hu human; RHD is the Rel homology domain; high values mean tight binding
Settings in all cases: dsDNA, one strand shown
GST-Ap-NF-kB RHD = molecular target: T1, GST-Ap-NF-kB RHD (Exaiptasia pallida (Aiptasia), UniProt A0A913YAJ5 2-422)
T1 sequence: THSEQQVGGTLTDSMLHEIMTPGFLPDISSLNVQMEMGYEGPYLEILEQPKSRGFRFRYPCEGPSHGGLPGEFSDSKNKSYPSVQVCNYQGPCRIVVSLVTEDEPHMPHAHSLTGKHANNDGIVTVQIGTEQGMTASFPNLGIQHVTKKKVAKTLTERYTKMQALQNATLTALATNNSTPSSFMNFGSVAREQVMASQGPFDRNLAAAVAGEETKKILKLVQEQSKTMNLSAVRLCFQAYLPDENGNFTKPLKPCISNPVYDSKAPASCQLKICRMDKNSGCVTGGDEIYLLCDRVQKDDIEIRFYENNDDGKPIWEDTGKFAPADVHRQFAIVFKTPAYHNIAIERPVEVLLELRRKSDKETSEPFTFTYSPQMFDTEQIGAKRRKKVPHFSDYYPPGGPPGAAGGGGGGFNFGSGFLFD

[1] = molecular target: T2, GST-Nv-NF-kB (Cys allele) (Nematostella vectensis, UniProt E5G601 2-411)
T2 sequence: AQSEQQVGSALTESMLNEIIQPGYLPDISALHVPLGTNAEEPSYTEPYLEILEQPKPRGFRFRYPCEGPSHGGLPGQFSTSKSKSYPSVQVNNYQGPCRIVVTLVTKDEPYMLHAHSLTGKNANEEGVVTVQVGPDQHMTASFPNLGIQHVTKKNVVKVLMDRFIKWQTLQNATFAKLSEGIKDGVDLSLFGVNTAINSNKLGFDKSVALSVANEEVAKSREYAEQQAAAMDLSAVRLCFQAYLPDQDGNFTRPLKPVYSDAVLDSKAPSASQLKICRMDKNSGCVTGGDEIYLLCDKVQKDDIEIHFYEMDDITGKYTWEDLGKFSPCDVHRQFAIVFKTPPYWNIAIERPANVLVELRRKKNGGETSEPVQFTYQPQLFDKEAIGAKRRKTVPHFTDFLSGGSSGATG

[2] = molecular target: T3, GST-Nv-NF-kB (Ser allele) (Nematostella vectensis, UniProt A7UNT2 2-411)
T3 sequence: T2 sequence with Q21R, C66S, S207N, E215Q, V217A, E225K, A268E, D399E

GST-Co-NF-kB = molecular target: T4, GST-Co-NF-kB (Capsaspora owczarzaki, UniProt F1ARL5 200-546)
T4 sequence: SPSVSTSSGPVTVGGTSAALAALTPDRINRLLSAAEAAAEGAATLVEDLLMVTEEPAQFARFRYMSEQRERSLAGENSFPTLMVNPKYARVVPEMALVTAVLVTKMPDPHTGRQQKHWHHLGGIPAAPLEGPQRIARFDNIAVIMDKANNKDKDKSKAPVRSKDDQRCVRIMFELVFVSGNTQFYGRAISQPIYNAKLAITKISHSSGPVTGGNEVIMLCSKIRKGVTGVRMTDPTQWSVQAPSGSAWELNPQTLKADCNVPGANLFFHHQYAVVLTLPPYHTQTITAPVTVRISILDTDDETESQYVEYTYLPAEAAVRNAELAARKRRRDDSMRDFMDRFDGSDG

GST-Dm-Relish = molecular target: T5, GST-Dm-Relish (Drosophila melanogaster, UniProt Q94527 99-473)
T5 sequence: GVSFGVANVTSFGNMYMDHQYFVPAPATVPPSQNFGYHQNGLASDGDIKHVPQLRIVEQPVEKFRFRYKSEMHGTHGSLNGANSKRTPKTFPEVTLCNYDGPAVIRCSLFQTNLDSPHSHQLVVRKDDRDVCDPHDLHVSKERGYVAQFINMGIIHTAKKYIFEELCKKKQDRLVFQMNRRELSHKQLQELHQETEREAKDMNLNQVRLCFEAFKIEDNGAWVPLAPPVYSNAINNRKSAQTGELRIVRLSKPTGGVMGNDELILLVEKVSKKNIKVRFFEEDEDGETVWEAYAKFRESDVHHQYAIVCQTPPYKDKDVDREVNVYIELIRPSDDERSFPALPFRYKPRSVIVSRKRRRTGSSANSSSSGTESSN

GST-Aq-NF-kB = molecular target: T6, GST-Aq-NF-kB (Amphimedon queenslandica, UniProt A9Y5G7 2-389)
T6 sequence: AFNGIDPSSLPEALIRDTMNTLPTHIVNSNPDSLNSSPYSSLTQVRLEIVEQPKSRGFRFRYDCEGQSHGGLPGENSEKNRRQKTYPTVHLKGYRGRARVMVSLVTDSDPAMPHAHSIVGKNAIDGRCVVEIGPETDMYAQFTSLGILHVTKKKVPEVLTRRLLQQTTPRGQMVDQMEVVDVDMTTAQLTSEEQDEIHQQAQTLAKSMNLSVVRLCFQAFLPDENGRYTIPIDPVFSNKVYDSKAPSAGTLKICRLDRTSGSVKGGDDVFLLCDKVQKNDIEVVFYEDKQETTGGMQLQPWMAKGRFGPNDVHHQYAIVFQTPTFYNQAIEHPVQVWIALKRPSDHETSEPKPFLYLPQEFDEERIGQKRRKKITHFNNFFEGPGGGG

Sequence	binding signal (GST-Ap-NF-kB RHD)	binding signal [1]	binding signal [2]	binding signal (GST-Co-NF-kB)	binding signal (GST-Dm-Relish)	binding signal (GST-Aq-NF-kB)
CCGATTAACATCAGGGAAGTACATGATGTTAATCGGGTCTTGATTCGCTTGACGCTGCTG	1.18 z-score	1.34 z-score	1.35 z-score	1.54 z-score	9.23 z-score	2.86 z-score
CCGATTAACATCACCTATTCCCCTGATGTTAATCGGGTCTTGATTCGCTTGACGCTGCTG	5.73 z-score	5.93 z-score	7.28 z-score	5.72 z-score	2.23 z-score	4.27 z-score
CCGATTAACATCAGGGGATAATATGATGTTAATCGGGTCTTGATTCGCTTGACGCTGCTG	5.41 z-score	5.47 z-score	7.02 z-score	5.65 z-score	2.58 z-score	4.59 z-score
CCGATTAACATCAAAGATTTCCCTGATGTTAATCGGGTCTTGATTCGCTTGACGCTGCTG	4.23 z-score	6.33 z-score	7.19 z-score	4.84 z-score	2.9 z-score	5.13 z-score
CCGATTAACATCACATACCCCCCTGATGTTAATCGGGTCTTGATTCGCTTGACGCTGCTG	4.69 z-score	3.25 z-score	3.69 z-score	3.97 z-score	3.92 z-score	3.91 z-score
CCGATTAACATCACGATTTTCCCTGATGTTAATCGGGTCTTGATTCGCTTGACGCTGCTG	3.77 z-score	5.64 z-score	7.32 z-score	4.9 z-score	1.65 z-score	4.47 z-score
CCGATTAACATCAGCATTTTCCCTGATGTTAATCGGGTCTTGATTCGCTTGACGCTGCTG	3.21 z-score	4.61 z-score	6.85 z-score	3.96 z-score		3.68 z-score
CCGATTAACATCAGGGGAATGGATGATGTTAATCGGGTCTTGATTCGCTTGACGCTGCTG	5.2 z-score	5.95 z-score	7.13 z-score	3.65 z-score	1.71 z-score	4.07 z-score
CCGATTAACATCACCATTTTCCCTGATGTTAATCGGGTCTTGATTCGCTTGACGCTGCTG	3.46 z-score	4.65 z-score	7.17 z-score	3.65 z-score	1.32 z-score	3.42 z-score
CCGATTAACATCACTCTTTCCCCTGATGTTAATCGGGTCTTGATTCGCTTGACGCTGCTG	4.86 z-score	5.44 z-score	7.19 z-score	6.1 z-score	1.95 z-score	4.18 z-score
CCGATTAACATCAAAGGGAATTCTGATGTTAATCGGGTCTTGATTCGCTTGACGCTGCTG	4.72 z-score	7.1 z-score	6.91 z-score	2.97 z-score	4.04 z-score	5.65 z-score
CCGATTAACATCAGGGGGGGGTATGATGTTAATCGGGTCTTGATTCGCTTGACGCTGCTG	5.02 z-score	2.75 z-score	3.75 z-score	5.96 z-score		4.39 z-score
